Assay outcomes (PubChem BioAssay)
Compounds with a hit are over-represented: about 6.9% of the library has one in this group of screens.
KB-3-1 cytotox: kills parental KB-3-1 adenocarcinoma cells | AID 1347075 | KB-3-1 viability, CellTiter-Glo ATP luminescence, 72 h | 400,000 compounds, 1.4% hits | Potency, µM (titrated, usually from 46.1 µM), usual class: cytotoxic; note: potency is the fitted concentration of half-maximal effect; % is set by controls: 0 for no effect and ±100 for the full control effect; nearly all actives have a fitted effect of over 60% in size
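72 h, 37 °C compound treatment of KB-3-1 parental cells; CellTiter-Glo added, 10 min, luminescence read. Data corrected against DMSO-only plates and normalized before curve fitting.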
Giardia kill: Giardia lamblia killing; activity change, % at 7.66 µM, hits read low; 340,000 compounds, 0.15% hits; Giardia lamblia trophozoite viability; in the data active = activity change below about -80%; inconclusive = between about -30% and that limit;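 note: parasites exposed to compound for two days anaerobically before the ATP read; % is set by controls: 0 for no effect and ±100 for the full control effect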
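Media and compound were dispensed first, then trophozoites at 100 cells/well; plates sat 48 hrs at 37 deg C without oxygen before ATP luminescence reagent was added and read after 15-30 min at room temperature.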
SW480 rerep: induces DNA re-replication in SW480 colon adenocarcinoma cells; 340,000 compounds, 1.8% hits; Potency, µM (titrated, usually from 46.1 µM), for inactives: at the top dose re-replication activation, hits mostly activators; SW480 DNA re-replication, Hoechst DNA content imaging, 48 h; note: potency is the fitted concentration of half-maximal effect; % of control where 0% means no effect; nearly all actives have a fitted effect of over 55% in size
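Compounds, transferred as 23 nL by pin tool, were incubated with cells for 48 hr; DNA content per nucleus was then quantified by Hoechst staining and fluorescence plate imaging.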
MCF10A rerep: DNA re-replication induction in MCF 10a cells; 350,000 compounds, 2.9% hits; AID 624296; MCF 10A DNA re-replication, Hoechst nuclear intensity, 48 h; Potency, µM (series often up to 46.1 µM), without a hit: at the top dose activity, positive = re-replication, most hits filed as activators; note: potency is the fitted concentration of half-maximal effect; % of control where 0% means no effect; nearly all actives have a fitted effect of over 50% in size
ASM inhibitor: human S-ASM enzyme inhibition; Potency, µM (highest dose often 57.5 µM), without a hit: at the highest dose activity change, negative = inhibition, actives largely listed as inhibitors; placental ASM, HMU-PC fluorogenic substrate, 60 min; P17405; 340,000 compounds, 0.006% hits; note: potency is the fitted concentration of half-maximal effect
Target sequence (P17405 47-631 limits assumed): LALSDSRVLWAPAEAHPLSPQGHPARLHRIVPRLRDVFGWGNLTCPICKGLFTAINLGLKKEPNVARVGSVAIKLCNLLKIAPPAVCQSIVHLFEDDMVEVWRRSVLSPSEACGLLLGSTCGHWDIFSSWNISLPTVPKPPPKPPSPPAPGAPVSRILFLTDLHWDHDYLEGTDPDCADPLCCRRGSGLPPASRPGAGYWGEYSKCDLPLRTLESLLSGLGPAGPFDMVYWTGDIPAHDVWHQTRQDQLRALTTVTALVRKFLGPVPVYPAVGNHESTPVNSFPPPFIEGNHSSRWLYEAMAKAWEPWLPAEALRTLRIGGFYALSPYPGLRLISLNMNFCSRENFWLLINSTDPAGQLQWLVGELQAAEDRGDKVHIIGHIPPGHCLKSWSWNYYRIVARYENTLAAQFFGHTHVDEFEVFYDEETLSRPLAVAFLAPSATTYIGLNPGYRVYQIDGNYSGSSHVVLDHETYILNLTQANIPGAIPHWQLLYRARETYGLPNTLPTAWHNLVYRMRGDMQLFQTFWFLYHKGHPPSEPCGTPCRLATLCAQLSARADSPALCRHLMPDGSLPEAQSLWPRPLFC
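Fluorescence read-out (Ex 386 nm, Em 447 nm) after stopping the reaction at pH 10. Enzyme: ASM from human placenta; substrate HMU-PC0, 9 uM final; 60 min, 37 °C. Compound preincubation 10 min, ambient temperature.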
KB-V1 MDR tox: kills drug-selected multidrug resistant KB-V1 cells; KB-V1 MDR cells viability, CellTiter-Glo, 72 h; Potency, µM (highest dose often 46.1 µM), most hits filed as cytotoxic; 400,000 compounds, 3.4% hits; AID 1347076; note: potency is the fitted concentration of half-maximal effect; % is set by controls: 0 for no effect and ±100 for the full control effect; nearly all actives have a fitted effect of over 60% in size
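In this primary screen, KB-V1 cells overexpressing P-gp are incubated with library compounds (lowest to highest concentration) for 72 h at 37 degrees C before a luminescent ATP viability read.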
Starred values were filed as active, the others as inactive. Unless noted, calls come from the whole dose curve; as a rule, active = well fitted curve in the direction sought with a large enough effect; inconclusive = small, poorly fitted or top-dose-only effect, or another doubt; inactive = no such curve, though single readings can be large; an effect the other way counts as inactive or inconclusive.

How did C=CCn1c(SCC(=O)Nc2cc(C)ccc2OC)nnc1-c1ccco1 do in these assays?
KB-3-1 cytotox: inactive; Giardia kill: 10; SW480 rerep: -3%; MCF10A rerep: 7%; ASM inhibitor: -2%; KB-V1 MDR tox: inactive

What do the screens show for `NC(=O)COc1ccc(NC(=O)CC23CC4CC(CC(C4)C2)C3)cc1`?
KB-3-1 cytotox: inactive; Giardia kill: 14; SW480 rerep: inconclusive; MCF10A rerep: 3%; ASM inhibitor: -3%; KB-V1 MDR tox: inactive

How did Cc1c(C(=O)NCc2cccc(Cl)c2)sc(=O)n1Cc1cccc(F)c1 do in these assays?
KB-3-1 cytotox: inactive; KB-V1 MDR tox: 18µM*

What do the screens show for `CC(C)c1ccc(NC(=O)C2Cc3c(-c4ccco4)ccnc3O2)cc1` (centres undefined)?
KB-3-1 cytotox: inactive; KB-V1 MDR tox: 21µM*

What do the screens show for `O=C(NCCc1ccccc1)c1ccc2c(c1)N(Cc1ccc(Cl)cc1)C(=O)CS2`?
KB-3-1 cytotox: 23µM*; KB-V1 MDR tox: inactive

What do the screens show for `CC(CC=O)CCCC(C)(C)O` (centres undefined)?
SW480 rerep: -1%; MCF10A rerep: 0%

Results for O=C(OCC(=O)N1CCCCCC1)c1ccc([N+](=O)[O-])cc1Cl ?
KB-3-1 cytotox: inactive; Giardia kill: -1; SW480 rerep: -16%; MCF10A rerep: 0.82µM*; ASM inhibitor: 2%; KB-V1 MDR tox: inactive

Results for Cc1nn(-c2ccccc2)c2c1C(O)n1c(nc3ccccc31)S2 (centres undefined) ?
KB-3-1 cytotox: inactive; Giardia kill: -7; SW480 rerep: -3%; MCF10A rerep: 16µM*; ASM inhibitor: -6%; KB-V1 MDR tox: 18µM*

Results for Cc1ccc(S(=O)(=O)c2cc3c(=O)n4cccc(C)c4nc3n(C3CCCCC3)c2=N)cc1 ?
KB-3-1 cytotox: inactive; Giardia kill: -12; SW480 rerep: -2%; MCF10A rerep: 9%; ASM inhibitor: 13%; KB-V1 MDR tox: inactive

How did O=C(Nc1ccccc1F)c1ccc(CN2CCc3ccccc3C2)cc1 do in these assays?
KB-3-1 cytotox: 9.2µM*; Giardia kill: 7; SW480 rerep: inconclusive; MCF10A rerep: inconclusive; ASM inhibitor: -1%; KB-V1 MDR tox: 21µM*

What do the screens show for `C=C(C)CNC(=S)NNC(=O)CCn1c2ccc(Cl)cc2c2cc(Cl)ccc21`?
KB-3-1 cytotox: inconclusive; Giardia kill: 28; SW480 rerep: inconclusive; MCF10A rerep: inconclusive; ASM inhibitor: -21%; KB-V1 MDR tox: inconclusive

Results for COc1ccc(Cn2c(C3CC3)nc3ccc(NC(=O)c4cccnc4)cc3c2=O)cc1 ?
KB-3-1 cytotox: 5.8µM*; Giardia kill: 5; SW480 rerep: inconclusive; MCF10A rerep: 1%; ASM inhibitor: -3%; KB-V1 MDR tox: inconclusive

How did O=C(Nc1nc(-c2ccccc2)cs1)c1cccc([N+](=O)[O-])c1 do in these assays?
KB-3-1 cytotox: inactive; Giardia kill: -28; SW480 rerep: -2%; MCF10A rerep: inconclusive; ASM inhibitor: -19%; KB-V1 MDR tox: 23µM*

How did Cn1c(O)c(/C=N/NC(=O)c2cc3ccccc3cc2O)c2ccccc21 do in these assays?
KB-3-1 cytotox: inconclusive; Giardia kill: -9; SW480 rerep: inconclusive; MCF10A rerep: 21µM*; ASM inhibitor: 255%; KB-V1 MDR tox: inactive

How did Cc1nc2sc(C(N)=O)c(N)c2c2c1CCCC2 do in these assays?
KB-3-1 cytotox: inactive; Giardia kill: -15; SW480 rerep: inconclusive; MCF10A rerep: inconclusive; ASM inhibitor: inactive; KB-V1 MDR tox: 21µM*

Results for O=C1/C(=C\c2ccc(O)c(O)c2)Oc2c1ccc(O[C@@H]1O[C@H](CO)[C@@H](O)[C@H](O)[C@H]1O)c2O ?
Giardia kill: 8

What do the screens show for `Cc1nc(NC2=NCN(CCCN3CCOCC3)CN2)nc2c(C)cccc12`?
KB-3-1 cytotox: 8.2µM*; Giardia kill: -12; SW480 rerep: inconclusive; MCF10A rerep: inconclusive; ASM inhibitor: 12%; KB-V1 MDR tox: inactive

What do the screens show for `CCOc1cc2c(cc1O)C(=NO)CC1C2CCC2(C)C(O)CCC12` (centres undefined)?
KB-3-1 cytotox: inactive; Giardia kill: 0; SW480 rerep: inconclusive; MCF10A rerep: inconclusive; ASM inhibitor: -7%; KB-V1 MDR tox: inactive

What do the screens show for `O=C(CSc1nc(Cc2ccccc2)nc2ccccc12)Nc1nc2c(s1)CCCC2`?
KB-3-1 cytotox: inactive; Giardia kill: -3; SW480 rerep: 21µM*; MCF10A rerep: 23µM*; ASM inhibitor: -9%; KB-V1 MDR tox: inconclusive

Results for CCn1c(N2CCN(S(=O)(=O)c3ccc(OC)cc3)CC2)nc2ccccc21 ?
KB-3-1 cytotox: inactive; Giardia kill: 6; SW480 rerep: 6%; MCF10A rerep: -2%; ASM inhibitor: 0%; KB-V1 MDR tox: 13µM*

How did COc1ccc(-c2cn(-c3ccc(Cl)cc3)c3[n+]2CCCCC3)cc1 do in these assays?
KB-3-1 cytotox: 9.2µM*; Giardia kill: 28; SW480 rerep: 3%; MCF10A rerep: inconclusive; ASM inhibitor: 6%; KB-V1 MDR tox: inactive

How did COc1ccc(-n2nc(C(=O)N3CCCC(C)C3)c3c4ccccc4n(C)c3c2=O)cc1 (centres undefined) do in these assays?
KB-3-1 cytotox: inactive; KB-V1 MDR tox: inactive

Results for CCCN(CCC)CCc1cccc2c1CC(=O)N2 ?
SW480 rerep: -8%; MCF10A rerep: inconclusive

Results for Cc1cc(C(=O)O)ccc1-c1ccc(/C=C2\NC(=O)N(Cc3ccc(F)cc3)C2=O)o1 ?
KB-3-1 cytotox: inactive; Giardia kill: -10; SW480 rerep: 9.2µM*; MCF10A rerep: 3.7µM*; ASM inhibitor: inactive; KB-V1 MDR tox: inactive

How did C=CCNC(=S)N/N=C/c1ccc(C(F)(F)F)cc1 do in these assays?
KB-3-1 cytotox: inconclusive; Giardia kill: -15; SW480 rerep: 58%; MCF10A rerep: 22%; ASM inhibitor: -3%; KB-V1 MDR tox: inactive

Results for CCC(Sc1nc(-c2ccccc2)c(-c2ccccc2)[nH]1)C(=O)O (centres undefined) ?
KB-3-1 cytotox: inactive; Giardia kill: -5; SW480 rerep: 2%; MCF10A rerep: 20%; ASM inhibitor: -4%; KB-V1 MDR tox: inactive

What do the screens show for `Cc1c(CN2CCCC(C(=O)Nc3cccc(-n4cccn4)c3)C2)cnn1C` (centres undefined)?
KB-3-1 cytotox: inactive; Giardia kill: 42; SW480 rerep: inconclusive; MCF10A rerep: inconclusive; ASM inhibitor: 0%; KB-V1 MDR tox: inactive

What do the screens show for `O=C(CCN1C(=O)c2cccc3cccc(c23)C1=O)NC1CCS(=O)(=O)C1` (centres undefined)?
KB-3-1 cytotox: inactive; Giardia kill: -3; SW480 rerep: -18%; MCF10A rerep: -2%; ASM inhibitor: 12%; KB-V1 MDR tox: inactive
